The values that follow come from PubChem BioAssay (NCATS).

Inconclusive results are not listed. A number with no mark means an inactive call. The source made the active and inactive calls. The call rests on the fitted dose curve; in most records, active means well fitted cell-killing curve with a large enough effect; inconclusive means small, poorly fitted or top-dose-only effect; inactive means flat fitted curve, though single readings scatter.
Potency means the concentration at half of the fitted maximal effect.

The first assay in a line: Cellular viability qHTS for adrenocortical cancer (ACC) cell line SW-13 (AID 1963989). Further: nearly all actives have a fitted effect of over 65% in size.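 On activity (max response): cells grown in serum-free medium with ITS supplement; on the % scale 0 is the no-effect control and ±100 the full control effect.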 Particulars: SW-13 ACC cells viability, CellTiter-Glo, 48 h; activity (max response): hits give low values. The gist of the method: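 IC50 and maximal-response values come from four-parameter logistic fits of titration data. SW-13 cells in serum-free medium received compounds (up to 46 uM final) for 48 h before CellTiter-Glo luminescence.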
`NC(N)=NCCN1CCCCCCC1`: the activity (max response) was 5.33%.
Take `Cc1ccc(NC(=O)NCc2ccc3c(c2)CN(C2CCC(=O)NC2=O)C3=O)cc1Cl` (centres undefined): the Potency is 0.0089 µM (active).
With `CCN1CCC[C@H]1CNC(=O)c1c(OC)ccc(Br)c1OC`, the activity (max response) was -0.795%.
Regarding `Cc1cccc(-c2[nH]c(CNc3ccccc3F)nc2-c2ccc3ncnn3c2)n1`, the activity (max response) was -16.8%.
On the same count and under the same terms, to `CC(=O)OCC(=O)[C@@]1(O)CC[C@H]2[C@@H]3CCC4=CC(=O)C=C[C@]4(C)[C@@]3(F)[C@@H](O)C[C@@]21C` belongs 2.62%.

The next assay in a line: Cellular viability qHTS for adrenocortical cancer (ACC) cell line NCI-H295R (AID 1963990). Further: nearly all actives have a fitted effect of over 60% in size.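 On activity change, negative = viability loss: 0% = DMSO only wells and -100% = full killing with cytotoxic reference compound.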 Particulars: CellTiter-Glo ATP luminescence, 48 h; series mostly up to 46.1 µM; activity change, negative = viability loss: at the top concentration. The method in brief:
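Adrenocortical carcinoma cells, suspended at 300 000 cells/mL in serum-free DMEM plus ITS, rested overnight before pin transfer of compound. After two days' incubation, ATP-dependent luminescence was recorded and curve-fitted.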
(In general: In qHTS, concentration-response curves come from the screen itself.)
Consider `CC(C)NCC(O)c1ccc2ccccc2c1` (centres undefined), for which the “activity change, negative = viability loss” value is 8.42%.
Still for that read-out and setting: to `c1ccc2c(c1)CCCC2C1=NCCN1` (centres undefined) belongs -22.4%.
Take `CC(O)Cn1cnc2c1c(=O)n(C)c(=O)n2C` (centres undefined): the “activity change, negative = viability loss” value is -13%.
On the same count and under the same terms, to `COC1=C2C[C@H](C)C[C@H](OC)[C@H](O)[C@@H](C)/C=C(/C)[C@H](OC(N)=O)[C@@H](OC)/C=C\C=C(\C)C(=O)NC(=CC1=O)C2=O` belongs -6.46%.
With `CC(=O)O/N=C1/C(c2c(O)[nH]c3cc(Br)ccc23)=Nc2ccccc21`, the Potency was 15.8 µM (active).
For `CCN(CC)CCOCCOC(=O)C1(c2ccccc2)CCCC1`, the “activity change, negative = viability loss” value is -9.67%.
As for `Oc1c(Cl)cc(Cl)cc1Sc1cc(Cl)cc(Cl)c1O`, the Potency was 20.6 µM (active).
With `N/C(=N\N=C\c1ccc(Cl)cc1)N/N=C/c1ccc(Cl)cc1`, the “activity change, negative = viability loss” value was -24%.
The same measure, in the same setting: to `C[C@H]1CC2[C@@H]3CCC4=CC(=O)C=C[C@]4(C)[C@@]3(F)[C@@H](O)C[C@]2(C)[C@@]1(O)C(=O)CO` (some centres undefined) belongs -9.63%; to `C=CCN1C[C@H](C(=O)N(CCCN(C)C)C(=O)NCC)C[C@@H]2c3cccc4[nH]cc(c34)C[C@H]21`, 5.85%.
As for `CC(=O)SCC(CC(=O)c1ccc(C)cc1)C(=O)O` (centres undefined), the “activity change, negative = viability loss” value is 3.41%.
Still for that read-out and setting: to `Cc1c(N)c(=O)n(-c2ccccc2)n1C` belongs -9.26%; to `O=C(Nc1ccccc1)Nc1ccc(-c2ccc(C(=O)[C@@H]3CCC[C@H]3C(=O)O)cc2)cc1`, -0.0718%.
Turning to `COCCNc1cc(NC(=O)N2CCCc3cc(CN4CCN(C)CC4=O)c(C=O)nc32)ncc1C#N`, the activity change, negative = viability loss is -1.4% [at 9.17 µM].
Turning to `Nc1cc(C(F)(F)F)c(-c2nc(N3CCOCC3)nc(N3CCOCC3)n2)cn1`, the Potency was 2 µM (active).
With `C#CC1(O)CC[C@H]2[C@@H]3CCC4=CCCC[C@@H]4[C@H]3CC[C@@]21C` (some centres undefined), the “activity change, negative = viability loss” value is -26.5%.
`COc1cc(/C=C/C(=O)O[C@H]2CC[C@]34C[C@]35CC[C@]3(C)[C@@H]([C@H](C)CCC=C(C)C)CC[C@@]3(C)[C@@H]5CC[C@H]4C2(C)C)ccc1O`: the Potency is 18.4 µM (active).
Take `CC(C)CCOC(=O)c1ccc(N(C)C)cc1`: the “activity change, negative = viability loss” value was 13.4%.
Still for that read-out and setting: to `Cc1[nH]cnc1CN1CCc2c(c3ccccc3n2C)C1=O` belongs -26.7%; to `CCOc1ccc(-n2c([C@@H](C)N(Cc3cccnc3)C(=O)Cc3ccc(F)c(C(F)(F)F)c3)nc3ncccc3c2=O)cc1`, -2.19%.
With `CC(=O)Oc1cccc2c1C(=O)c1c(OC(C)=O)cc(C(=O)O)cc1C2=O`, the “activity change, negative = viability loss” value is -22.4%.
Turning to `O[C@@H](c1cc(C(F)(F)F)nc2c(C(F)(F)F)cccc12)[C@H]1CCCCN1`, the Potency is 5.17 µM (active).
On to `Cc1cccc(-c2[nH]ncc2-c2ccc(F)c(-c3cnn(CCO)c3)c2)n1`, for which the “activity change, negative = viability loss” value was -7.9%.
Same read-out and setting: to `CO[C@H]1C=CO[C@@]2(C)Oc3c(C)c(O)c4c(O)c(c(/C=N/N5CCN(C)CC5)c(O)c4c3C2=O)NC(=O)/C(C)=C\C=C[C@H](C)[C@H](O)[C@@H](C)[C@@H](O)[C@@H](C)[C@H](OC(C)=O)[C@@H]1C` belongs -23.5%; to `COC(=O)c1c(Cl)c(Cl)c(C(=O)OC)c(Cl)c1Cl`, -7.67% [at 92.7 µM]; to `CNC(=O)c1c(C)oc2cc(Oc3ncnc4cc(OC)c(OC)cc34)ccc12`, 12.2%.
On to `CN1CC[C@H](c2c(O)cc(O)c3c(=O)cc(-c4ccccc4Cl)oc23)[C@H](O)C1`, for which the Potency is 0.103 µM (active).
On to `CC(=O)Oc1ccc(C(c2ccc(OC(C)=O)cc2)c2ccccn2)cc1`, for which the “activity change, negative = viability loss” value was -25.2%.
With `Cc1cc(C)c(/C=C2\C(=O)Nc3ccccc32)[nH]1`, the Potency result was “inactive”.
For the molecule `CC(C)NC(=O)N1CC[C@H](N=C2Nc3cc(F)ccc3N(CC(F)F)c3ccc(Cl)cc32)C1`, the “activity change, negative = viability loss” value is -17.7% [at 15.4 µM].
On to `C[C@H](CS)C(=O)N1CCC[C@H]1C(=O)O`, for which the “activity change, negative = viability loss” value is -25.6%.
As to `COc1cc(O)c(C(=O)c2ccccc2)cc1S(=O)(=O)O`, the “activity change, negative = viability loss” value was 0.528%.
In the case of `N=C1S/C(=C\c2ccc(-c3ccc4c(c3)C(=O)NC4=O)o2)C(=O)N1c1ccc(Br)cc1`, the “activity change, negative = viability loss” value is 1.76% [at 20 µM].
Regarding `C[C@@H]1C[C@H]2[C@@H]3CCC4=CC(=O)C=C[C@]4(C)[C@@]3(F)[C@@H](O)C[C@]2(C)[C@H]1C(=O)CO`, the “activity change, negative = viability loss” value is 2.27%.
